# Reference: PubChem BioAssay AID2546 (National Center for Advancing Translational Sciences (NCATS), 2010)
# Hit rate of the full screen: of about 310,000 compounds, about 11,000 (3.5%) were called active. Where a call stands in place of a potency, no number is given. Roughly 8% stayed inconclusive and do not appear here. Calls come from the whole dose curve; as a rule, active = well fitted inhibition curve with a large enough effect; inconclusive = small, poorly fitted or top-dose-only effect, or effect the other way; inactive = flat fitted curve, though single readings scatter. For the sample, actives were picked, then their nearest neighbours and some compounds at random.
# Test: VP16 counterscreen qHTS for inhibitors of ROR gamma transcriptional activity;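 note: Gal4-VP16 expression switched on by copper sulfate through the metallothionein promoter; nearly all actives have a fitted effect of over 50% in size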
# Conditions: Drosophila S2 Gal4-VP16 UAS-luciferase, luminescence, 20 h; series mostly up to 53.6 µM
# Potency is the fitted concentration of half-maximal effect.
row,Compound,Potency
1,CCCn1c(=O)c(C(=O)Nc2cc(C)ccn2)c(O)c2ccccc21,inactive
2,COc1cc(NS(=O)(=O)c2ccc(N=Cc3c(C)[nH]n(-c4ccccc4)c3=O)cc2)nc(OC)n1,inactive
3,CCCCN1C(=O)/C(=C2/Sc3ccc(Cl)cc3N2CC)SC1=S,inactive
4,O=C(CCCc1ccccc1)NCc1ccccc1,inactive
5,CN(CC1CCCO1)S(=O)(=O)c1ccc(C(=O)Nc2ccc(F)cc2)cc1 (stereo unspecified),inactive
6,CC(CCc1ccc(O)cc1)NCc1ccc(Cl)cc1Cl (stereo unspecified),inactive
7,CN(c1ccccc1)S(=O)(=O)c1cc(C(=O)Nc2nc3ccccc3[nH]2)ccc1Cl,3.16 µM (active)
8,Cn1c(Cn2nnc3ccccc32)nnc1SCC(=O)c1ccccc1F,7.08 µM (active)
9,COc1cccc2c(C)c(C(=O)O)[nH]c12,10 µM (active)
10,CCNC(=O)CCc1nc(-c2ccc(C)cc2)no1,inactive
11,CC(C)NC(=O)COCc1cc(-c2ccc3c(c2)OCO3)on1,inactive
12,CCc1cccc(CC)c1NC(=S)NCc1ccc2[nH]c(C)cc2c1,11.2 µM (active)
13,CCOc1ccccc1N1CN(Cc2ccccc2)CNC1=S,11.2 µM (active)
14,CCOc1ccc(S(=O)(=O)N2CCCC(C(=O)N3CCC(C(N)=O)CC3)C2)cc1Cl (stereo unspecified),inactive
15,Cc1cc(N2CCN(C)CC2)nc2ccc(NC(=S)N3CCOCC3)cc12,inactive
16,Cc1cccc(NC(=O)c2sc3nc(N4CCOCC4)c4c(c3c2N)CCCC4)c1,inactive
17,O=C(NCCOc1cccnc1)c1ccc(OC2CCN(Cc3ccccn3)CC2)cc1,inactive
18,O=C(CC(O)(C(F)(F)F)C(F)(F)F)Nc1ccc(Cl)c(Cl)c1,5.01 µM (active)
19,COc1cccc(CNC(=O)CCC2CCCN(C(=O)c3ccc(F)c(Cl)c3)C2)c1 (stereo unspecified),inactive
20,CC(=O)Nc1nc2ccccc2n1Cc1ccc(C)cc1,2.51 µM (active)
21,COc1cc(OC)nc(S(C)(=O)=O)n1,inactive
22,CCCCNC(=O)c1ccc(-n2c(=S)[nH]c3ccccc3c2=O)cc1,inactive
23,O=C(Nc1ccc(O)cc1)c1ccc(NC(=O)c2ccco2)cc1,inactive

row,Compound,Potency
1,Cc1ccccc1-c1n[nH]c(=S)n1C,7.94 µM (active)
2,CC(=O)Nc1cccc(C(=O)OCN2C(=O)c3ccccc3C2=O)c1,inactive
3,O=C(COc1ncnc2ccccc12)NC(=O)NCc1ccccc1,inactive
4,CCOC(=O)c1cnc(-c2ccccc2)nc1Oc1ccc(C)cc1,inactive
5,CCOc1ccc(C(=O)NC(=S)Nc2ccc(N3CCOCC3)c(Cl)c2)cc1[N+](=O)[O-],3.98 µM (active)
6,COc1cc(/C=N/N2CCN(c3ccccc3)CC2)ccc1OC(C)=O,inactive
7,Clc1ccccc1-c1cc(NCCN2CCOCC2)ncn1,inactive
8,CN1C(=O)/C(=C/c2ccc(C(=O)NC3CCCC3)cc2)Oc2ccccc21,inactive
9,CC(C)c1ccc(NC(=S)NC2CC3C=CC2C3)cc1 (stereo unspecified),11.2 µM (active)
10,CCCOc1ccc(Cc2c(Cl)nc(SC)nc2NC)cc1,7.08 µM (active)
11,CC(=O)NCCC(=O)Nc1nc(-c2ccc3c(c2)OCCO3)cs1,inactive
12,COc1ccc(-c2c(C)cc3oc(=O)cc(-c4ccccc4)c3c2C)cc1F,inactive
13,S=c1[nH]nc(COc2ccccc2)n1-c1ccccc1,10 µM (active)
14,NS(=O)(=O)c1ccc2nc(NC(=O)CS(=O)(=O)c3ccc(F)cc3)sc2c1,inactive
15,C/C(=N\Nc1nc(Nc2ccccc2)nc(N2CCOCC2)n1)c1cccs1,inactive
16,O=C(Oc1cccc(C(=S)N2CCOCC2)c1)c1cccc(Cl)c1,inactive
17,COc1cc(/C=N/NC(=O)c2ccc(N3CCCC3=O)cc2)ccc1O,inactive
18,O=C(Cc1cccs1)Nc1nnc(C2CC2)s1,inactive
19,Cc1ccc2nc(N(CCN(C)C)C(=O)C3=COCCO3)sc2c1,inactive
20,COc1ccc(Oc2ncc3nc(C)c(=O)n(-c4ccccc4)c3n2)cc1,inactive
21,Cc1onc(-c2ccccc2)c1C(=O)N=C(N)c1ccc(Cl)cc1,inactive
22,CCOC(=O)c1sc(NC(=O)c2cc(S(=O)(=O)N3CCOCC3)ccc2C)nc1C,inactive
23,Cc1ccc(C(=O)NCCN2CCOCC2)cc1C,inactive

row,Compound,Potency
1,CN(C)c1ccc(-c2nc(NCCN3CCOCC3)c3ccccc3n2)cc1,inactive
2,COc1ccc(C(=O)Nc2ccc(N3CCC(C)CC3)cc2)cc1Br,inactive
3,CCC1CCCCN1C(=S)Nc1ccc(S(=O)(=O)Nc2ncccn2)cc1 (stereo unspecified),inactive
4,COCc1ccc(C(=O)NC2CC(C)(C)Cc3c2cnn3-c2ccc(C)cc2)o1 (stereo unspecified),inactive
5,Oc1ccc2ccccc2c1N=Nc1nccs1,3.55 µM (active)
6,C=CCNC(=S)NNC(=O)COc1c(Cl)cc(Cl)cc1Cl,1.58 µM (active)
7,O=C(C1CCCN(S(=O)(=O)c2ccccc2)C1)N1CCN(c2ccc(F)cc2)CC1 (stereo unspecified),inactive
8,COC(=O)c1ccc(CNC(=O)c2ccc3oc(C(C)C)nc3c2)cc1,inactive
9,O=C(Nc1ccn(Cc2ccccc2)n1)c1n[nH]c([N+](=O)[O-])c1Cl,11.2 µM (active)
10,COc1ccc(CNC(=O)c2ccc(Br)s2)cc1OC,inactive
11,Cc1cc(Cl)ccc1NC(=S)NCCCN1CCCC1=O,inactive
12,COc1cccc(CNc2ncc(-c3ccccc3)n2C)c1,inactive
13,COc1ccccc1-c1sc2ccccc2c1-c1ccc(C(C)=O)cc1,inactive
14,CCc1ccc(-c2nc(SCC(=O)NC3CCCC3)n[nH]2)cc1,14.1 µM (active)
15,CSc1ccc(CNCCN2CCOCC2)cc1,inactive
16,O=C(/C=C/c1ccc2c(c1)OCCO2)c1ccc(O)cc1,4.47 µM (active)
17,CCOC(=O)c1cccc(NC(=O)C2CCN(c3ncnc4c3nc3n4CCCCC3)CC2)c1,inactive
18,CNc1nc(-c2ccccc2OC)nc2ccccc12,inactive
19,Cn1nccc1/C=N\NC(=O)c1ccc(Cl)cc1,inactive
20,S=C(NCCC1=CCCCC1)Nc1ccccc1,5.62 µM (active)
21,C=CCn1c(=O)c(C(=O)NCc2ccc3c(c2)OCO3)c(O)c2ccccc21,inactive
22,COc1ccc(-c2oc3ncnc(NCCCO)c3c2-c2ccc(OC)cc2)cc1,inactive
23,COc1ccccc1C(=O)OCC(=O)NCCNC(=O)COC(=O)c1ccccc1OC,inactive

row,Compound,Potency
1,Cc1cc(C)nc(S/C=C/C(=O)c2ccccc2)n1,3.55 µM (active)
2,O=C(COc1nsnc1N1CCOCC1)Nc1ccccc1Cl,inactive
3,CC1(C)C(c2cccs2)=[N+]([O-])C2(CCCCC2=O)N1O (stereo unspecified),inactive
4,CCOC(=O)c1cccnc1NC(=O)c1ccncc1,inactive
5,Cc1ccc(C(=O)CNc2ccc(F)cc2)cc1,inactive
6,Cc1cccc(NC(=O)COC(=O)CCc2ccccc2)c1C,inactive
7,COc1ccc(C(CNC(=O)COc2ccccc2OC)N2CCCCC2)cc1 (stereo unspecified),inactive
8,Cc1cccc(NC(=O)c2cccc(C(=O)Nc3cccc(C)c3C)n2)c1C,inactive
9,Cc1cc(Oc2ccc(Cl)cc2)nc(SCC(=O)c2ccccc2)n1,inactive
10,O=C(CN1CCOC1=O)N1CCCC(Nc2ccc(F)c(F)c2)C1 (stereo unspecified),inactive
11,Cc1ccc(CNC(=O)CCN2C(=O)[C@@H]3Cc4ccccc4CN3C2=O)cc1,inactive
12,COc1ccc(C2=Nn3c(nnc3-c3ccccc3O)SC2)cc1,inactive
13,c1ccc2c(Nc3ccncc3)nc(-c3ccoc3)nc2c1,inactive
14,CCCOc1ccc(CNC(=O)C2CCN(c3nn4c(=O)cc(C)nc4s3)CC2)cc1,inactive
15,N#C/C(=C(/O)COc1cccc2ccccc12)c1nc2ccccc2[nH]1,7.94 µM (active)
16,O=C(Cn1cnc2ccccc21)Nc1ccccc1-c1ccccc1,inactive
17,CC1CN(S(=O)(=O)c2ccc(C(=O)Nc3sccc3C(N)=O)cc2)CC(C)O1 (stereo unspecified),inactive
18,CCOC(=O)CSc1nnc(NC(=O)C2CC(=O)N(c3ccc(F)cc3)C2)s1 (stereo unspecified),inactive
19,Cc1cc(N/C=C\C(=O)c2ccc(Cl)c(Cl)c2)no1,inactive
20,CCOc1ccc(S(=O)(=O)Nc2ccc(S(=O)(=O)Nc3cc(OC)ccc3OC)cc2)cc1,inactive
21,CC1CCN(C(=O)c2ccccc2NC(=O)Cc2ccccc2)CC1,inactive
22,COc1ccc(CNC(=O)CN(C(=O)c2csnn2)c2cnc3ccccc3c2)cc1,inactive
23,O=C(c1cn(-c2ccccc2)nc1-c1cccnc1)N1CCCCC1,inactive

row,Compound,Potency
1,N#Cc1ccccc1NC(=O)c1ccc2c(c1)OCO2,inactive
2,CCOc1ccccc1NC(=S)N1CCN(c2cccc(C)c2C)CC1,4.47 µM (active)
3,COCCNC(=O)c1ccc2c(c1)ncn2-c1ccc(C)c(Cl)c1,inactive
4,CC1CCN(c2ccc(S(=O)(=O)Nc3cc(C(=O)O)cc(C(=O)O)c3)cc2[N+](=O)[O-])CC1,inactive
5,COc1cccc(N2CCN(c3ccc4nnc(CCC(=O)N5CCN(C)CC5)n4n3)CC2)c1,inactive
6,O=C(Nc1cc2ccccc2oc1=O)C1CCCCC1,inactive
7,N#Cc1ccccc1S(=O)(=O)N1CCN(C(=O)c2cc(-c3ccccc3)nn2-c2ccccc2)CC1,inactive
8,COc1ccccc1CC(=O)NCCc1c[nH]c2ccccc12,inactive
9,CCOc1ccc2c(c1)c(=O)c(S(=O)(=O)c1ccc(C)cc1)cn2CC,inactive
10,COc1ccc(NC(=O)CCCN2C(=O)C(c3ccccc3)Oc3cccnc32)cc1 (stereo unspecified),inactive
11,CC(C)(C)c1cc(C(=O)N/N=C/c2ccc([N+](=O)[O-])s2)n[nH]1,12.6 µM (active)
12,COCCN(C(=O)CCC(=O)Nc1nccs1)C(C(=O)NC(C)(C)C)c1ccc(Cl)cc1 (stereo unspecified),inactive
13,CN(C)/N=C/c1cc(Cl)cc([N+](=O)[O-])c1O,inactive
14,NC(=O)c1cc2ccccc2o/c1=N/NC(=O)c1cccc(F)c1,inactive
15,COc1ccc(C2NC(=O)c3ccccc3N2)cc1 (stereo unspecified),inactive
16,CC(C)(C)n1nnnc1C(c1ccc(F)cc1)N1CCN(Cc2ccc3c(c2)OCO3)CC1 (stereo unspecified),inactive
17,CCn1c(O)c(N=NC2=NC(=O)CS2)c2cc(C)ccc21,12.6 µM (active)
18,Cc1c(CN2CC[C@@H](N3CCN(c4ccccn4)CC3)[C@H](O)C2)[nH]c2ccc(F)cc12,inactive
19,CS(=O)(=O)N1CCc2nc(-c3ccccc3)sc2C1,inactive
